Shown are actives, neighbours in structure and some others; about 3.4% of the full set was active somewhere.
TEAD-YAP inh: TEAD-YAP interaction inhibition; 640,000 compounds, 1.4% hits; inhibition, % at 9.12 µM; HEK-TIYL cells, TEAD-Gal4/YAP UAS-luciferase luminescence; in the data active means inhibition above about 32%;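 further: 0% = median of test compound wells and 100% = reference inhibitor wells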
MITF inh: blocks human microphthalmia-associated transcription factor; O75030; 650,000 compounds, 0.91% hits; AlphaScreen MITF homodimerization, bead proximity signal; inhibition, % at 2.6 µM; AID 1259374; in the data active means inhibition above about 50%;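 further: 0% = vehicle wells with protein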
Target sequence (O75030 whole entry, looked up): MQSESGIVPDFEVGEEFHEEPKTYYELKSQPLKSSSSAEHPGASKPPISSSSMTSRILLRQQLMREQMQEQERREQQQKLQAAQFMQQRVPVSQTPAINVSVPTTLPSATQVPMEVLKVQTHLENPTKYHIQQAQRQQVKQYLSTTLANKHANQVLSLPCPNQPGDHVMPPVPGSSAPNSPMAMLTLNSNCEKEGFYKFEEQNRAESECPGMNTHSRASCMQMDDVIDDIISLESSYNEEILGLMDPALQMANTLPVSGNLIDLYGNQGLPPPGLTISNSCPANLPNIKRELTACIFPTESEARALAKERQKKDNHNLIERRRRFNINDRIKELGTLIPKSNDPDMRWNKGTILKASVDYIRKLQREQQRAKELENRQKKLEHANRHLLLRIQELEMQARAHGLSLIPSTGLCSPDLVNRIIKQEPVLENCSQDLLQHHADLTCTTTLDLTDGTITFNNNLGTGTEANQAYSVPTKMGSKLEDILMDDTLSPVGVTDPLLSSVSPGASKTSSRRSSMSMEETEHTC
FBW7 activator: activators of human E3 ligase FBW7; Q969H0; AlphaScreen FBW7–phospho-cyclin E peptide binding, activator screen; normalized activity (activation), % at 26.1 µM; 650,000 compounds, 0.13% hits; in the data active means normalized activity above about 1.9%;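 further: purified mutant Fbw7 with reduced substrate affinity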
GPR151 ag: activates the human receptor GPR151. PathHunter beta-arrestin GPR151 cells, luminescence. activation, % at 11.2 µM. 650,000 compounds, 1% hits; in the data active means activation above about 4.9%;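 further: 0% = median of compound wells and 100% = cells with positive control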
MITF confirm: human MITF inhibition, confirmation; shares compounds with MITF inh; 4,700 compounds, 16% hits; inhibition, % at 2.6 µM; AlphaScreen MITF homodimerization, biotin/His-MITF beads;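 active means inhibition above a cutoff derived from the DMSO control wells, cut at about 28% in these data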;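 further: 0% = MITF dimer wells with DMSO only; inhibitors lower the bead chemiluminescence by keeping MITF from dimerizing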
AS interf DR: AlphaScreen optical interference, dose response counter-screen | shares compounds with MITF inh | AlphaScreen optical interference counterscreen, cell-free | IC50, µM | 480 compounds, 6% hits; call rule not given here
AlphaScreen intf2: optically interferes with AlphaScreen signal; 4,700 compounds, 7.6% hits; shares compounds with MITF inh; LysRS AlphaScreen counterscreen, signal interference, triplicate; AID 1259376; inhibition, % at 2.6 µM;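 active means inhibition above a cutoff derived from the DMSO control wells, cut at about 30% in these data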
An asterisk follows results filed as active; . = not tested or not shown; ! = not confirmed by another sample.

SMILES | TEAD-YAP inh | MITF inh | FBW7 activator | GPR151 ag | MITF confirm | AlphaScreen intf2 | others
COc1cc(C(=O)N2CCN(Cc3cccc(F)c3)CC2)cc(OC)c1OC | -3 | 54* | 0 | -1 | 7 | 2
COc1ccc(CN2CCN(CCOc3ccccc3C#N)CC2)c(OC)c1OC | 1 | 69* | 0 | 0 | 1 | 20
c1ccc(-c2nc(NCCCn3ccnc3)cc(-c3cccnc3)n2)cc1 | 11 | 54* | -1 | 0 | 34* | 44*
CCOc1ccccc1OCCCNCCO | 11 | 58* | 0 | 0 | 13 | 14
Cc1cccc(N=c2c([N+](=O)[O-])nn(-c3ccc(Cl)cc3)n2O)c1 | 10 | 78* | 0 | -1 | 9 | 10
CCOc1cc(C)nc(N2CCC(C(=O)NCCOC)CC2)n1 | -3 | 0 | 0 | 0 | . | .
Cc1ccccc1CN1CCC(N2CCN(CCO)CC2)CC1 | -9 | 59* | 0 | 1 | -10 | -2
O=C1N[C@@H](COCc2ccccc2)C(=O)N2CCN(C(=O)Oc3ccc(Cl)cc3)C[C@H]12 | 2 | -7 | 0 | 2 | . | .
CCNc1nc(NCC)nc(N2N=C(C)CC2=O)n1 | 8 | 71* | 0 | 0 | 41* | 66*
O=C(Nc1ccc(Cl)cc1Cl)N1CCN2C(=O)[C@@H]3CSCN3C(=O)[C@H]2C1 | 6 | 70* | 0 | -1 | 66* | 0 | AS interf DR=>6.5
COc1ccc(NC(=O)C2CCC(CNc3c(N4CCCCC4)c(=O)c3=O)CC2)cc1 (centres undefined) | -13 | 1 | 0 | 0 | . | .
COc1cc(CN2CCN(Cc3ccccc3C(F)(F)F)CC2)cc(OC)c1OC | 3 | 73* | 0 | 1 | 6 | 13
O=C(Nc1ccc(-c2nc3cccnc3s2)cc1)c1ccccc1 | -48 | -3 | 0 | -3 | . | .
O=C(NCCN1CCOCC1)c1cccc(-c2ccccc2)c1 | -5 | 75* | 0 | 0 | 11 | 6
COc1cc(NC(=O)c2cccc(-n3ncc4cc(Nc5ccccc5Cl)ccc43)c2)cc(OC)c1OC | 23 | -4 | 0 | -1 | . | .
CC(=O)Nc1nnc(-c2cccc([N+](=O)[O-])c2)s1 | 18 | 14 | 0 | -2 | . | .
O=C(CNCCCN1CCOCC1)Nc1ccc2c(c1)OCO2 | 2 | 71* | 0 | -1 | 4 | 12
CN(C)c1cccc(C(=O)N2N=C(C(F)F)CC2(O)C(F)F)c1 (centres undefined) | 9 | 75* | 1 | -1 | 13 | 19
CCC(C(=O)Nc1ccccc1F)n1nnc(C(=O)O)c1C(=O)O (centres undefined) | -2 | 3 | 0 | -1 | . | .
COc1ccc(C2CCN(CC(=O)N3CCOCC3)CC2)cc1 | -5 | 6 | 0 | 1 | . | .
CCc1cc(C(=O)Cc2ccc3c(c2)OCCO3)c(O)cc1OC | -6 | 5 | 0 | 0 | . | .
CCn1c(=O)c2c(nc(N3CCN(C)CC3)n2Cc2ccccc2)n(C)c1=O | 9 | 20 | 0 | -1 | . | .
CSc1nsc(SC)c1NC(=O)OC1CCCC1 | 7 | 11 | 0 | -1 | . | .
CC1CN(CCOc2cccc3ccccc23)CC(C)O1 (centres undefined) | 0 | 58* | 0 | -1 | 10 | 6
CCN(CC)CCCNCc1c(F)cccc1Cl | -3 | 57* | 0 | 1 | 19 | 8
SMILES | TEAD-YAP inh | MITF inh | FBW7 activator | GPR151 ag | MITF confirm | AlphaScreen intf2 | others
CCOc1cc(CN2CCN(Cc3ccc(SC)cc3)CC2)ccc1OC | 25 | 54* | 0 | -1 | 0 | 3
COc1cc(CN2CCN(CCc3ccccc3)C(CCO)C2)cc(OC)c1 (centres undefined) | -2 | 1 | 0 | 2 | . | .
CC1CCN(Cc2ccc(O)c3ncccc23)CC1 | 41* | 83* | 0 | 1 | 97* | 100*
CC(C)C[C@@H]1NC(=O)[C@H]2CN(C(=O)NC3CCCCC3)CCN2C1=O | 11 | 80* | 0 | -1 | 75* | -13 | AS interf DR=>6.5
CCC(C)Nc1c([N+](=O)[O-])cc(C)cc1[N+](=O)[O-] (centres undefined) | 5 | 10 | 0 | 0 | . | .
Cc1cc(C(=O)NNC(=S)NCC2CCCO2)no1 (centres undefined) | 0 | 5 | 0 | 0 | . | .
Cc1ccc(NC(=O)C2C3C=CC4(O3)C2C(=O)N(Cc2ccccc2Cl)C4C(=O)NC2CCCC(C)C2C)cc1C (centres undefined) | -7 | -7 | 0 | -1 | . | .
O=C(NNC(=S)Nc1ccc2c(c1)OCO2)c1ccccn1 | -47 | 117* | -2 | -2 | 96* | 91*
CC1(C2CC2)NC(=O)N(CC(=O)Nc2ccccc2F)C1=O (centres undefined) | -4 | 67* | 0 | 1 | 10 | 7
CCOc1cccc(C2CC(c3ccc4c(c3)OCO4)=NC(c3ccc(F)c(Br)c3)N2)c1O (centres undefined) | -67 | -10 | 0 | 0 | . | .
COC(=O)c1nn2c(C(F)(F)F)cc(-c3ccco3)nc2c1Cl | 0 | 3 | 0 | 0 | . | .
c1ccc(CN2CCN(CCOCCOc3ccccc3)CC2)cc1 | 3 | 83* | 0 | 3 | 9 | 9
COc1cc(OC)cc(-c2n[nH]c(=S)n2-c2cc(OC)ccc2OC)c1 | -10 | -4 | 0 | 1 | . | .
CCC(C)NCCOc1ccc(Br)cc1 (centres undefined) | 4 | 76* | 0 | -1 | -14 | 1
CC(=O)N(C)c1ccc(N=Cc2ccc([N+](=O)[O-])cc2)cc1 | 9 | -1 | 0 | 3 | . | .
COc1cc(S(=O)(=O)NC2CC(C)(C)NC(C)(C)C2)ccc1Br | 8 | 5 | 1 | -2 | . | .
O=C1C2C(C(=O)N1c1ccc(Br)cc1)N1CCCN1C2c1ccc(F)cc1 (centres undefined) | 8 | 65* | 0 | 2 | 5 | 9
CCc1ccc(OCCNC(=O)c2ccco2)cc1 | -23 | 3 | 0 | -2 | . | .
c1ccc(-c2cc(NCCCn3ccnc3)nc(-c3cccnc3)n2)cc1 | 15 | 53* | -1 | 1 | 24 | 39*
CCSc1nnc2c(n1)OC(c1ccc(-c3ccccc3Cl)o1)Nc1ccccc1-2 (centres undefined) | -15 | 17 | 0 | -2 | . | .
O=C(COc1ccc(Cl)cc1Cl)NC(Cc1ccccc1)C(=O)O (centres undefined) | 2 | 1 | 0 | 2 | . | .
CCOc1ccc(OCCCNC(C)(C)C)cc1 | 2 | 69* | 0 | -1 | 6 | 7
Cc1ccc(Cl)c(NC(=O)C2CCN(c3nc(C)cc(C)n3)CC2)c1 | -6 | 6 | 0 | 2 | . | .
